Measurements: the supplement of paper PMC10849652
About 7,900 targets were measured; listed, in parts, are those with a hit and a random draw of the rest. About 0.6% of all pairs of compound and target were hits.

Legend:
Assay in all cases: log2 fold change, soluble protein after heating vs DMSO (PISA); higher = thermal stabilisation; K562 cells, 10 uM, 30 min; active = over 0.2 and 3.5 SD of the protein, either way, in both replicates (recomputed)
[1] = compound: CC1=C(C=C(C=C1)NC(=O)C2=CC(=CC=C2)C(C)(C)C#N)NC3=CC4=C(C=C3)N=CN(C4=O)C
Method in brief: (§1)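 K562 cells at 2×10^6 cells/mL were given 10 μM compound for 30 min. Aliquots then went through 3 min of heating across 48°C-58°C, were pooled, and were extracted in PBS with 0.5% NP-40 at 4°C, and the supernatant after 21,000xg for 90 min was quantified by TMTpro 16plex LC-MS/MS with channel sums equalised. Thermal stability relative to control samples, from duplicates, is given as log2 fold change.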

[2] = compound: CC1=C(C=C(C=C1)NC(=O)C2=CC(=CC=C2)N(C)C)NC(=O)C3=CC=C(C=C3)O
Method in brief: as §1

[3] = compound: CC1=CC=C(C=C1)SC2=C3C=C(SC3=CN=C2)C(=O)N
Method in brief: as §1

[4] = compound: CC1=NC(=CC=C1)C2=C(N=C(N2)C(C)(C)C)C3=CC4=NC=CN=C4C=C3
Method in brief: as §1

[5] = compound: CCCCN(Cc1ccc(C(=O)NO)cc1)C(=O)Nc1ccccc1 [Nexturastat A]
Method in brief: as §1

[6] = compound: CCCS(=O)(=O)Nc1ccc(F)c(C(=O)c2c[nH]c3ncc(-c4ccc(Cl)cc4)cc23)c1F [vemurafenib]
Method in brief: as §1

[7] = compound: CCCS(=O)(=O)Nc1ccc(F)c(C(=O)c2c[nH]c3ncc(Cl)cc23)c1F
Method in brief: as §1

[8] = compound: CCCc1cc(C)[nH]c(=O)c1CNC(=O)c1cc(-c2ccnc(N3CCN(C)CC3)c2)cc2c1cnn2C(C)C
Method in brief: as §1

[9] = compound: CCN(CC)Cc1ccc2cc(COC(=O)Nc3ccc(C(=O)NO)cc3)ccc2c1 [givinostat]
Method in brief: as §1

[10] = compound: CCN(CCCOc1ccc2c(Nc3cc(CC(=O)Nc4cccc(F)c4)[nH]n3)ncnc2c1)CCOP(=O)(O)O [barasertib]
Method in brief: as §1

[11] = compound: CC[C@@H]1C(=O)N(C)c2cnc(Nc3ccc(C(=O)NC4CCN(C)CC4)cc3OC)nc2N1C1CCCC1
Method in brief: as §1

[12] = compound: CC[C@@H]1C(=O)N(C)c2cnc(Nc3ccc(C(=O)N[C@H]4CC[C@H](N5CCN(CC6CC6)CC5)CC4)cc3OC)nc2N1C(C)C [volasertib]
Method in brief: as §1

[13] = compound: CC[C@H](C)N1C=C(C2=C(C=C(C=C21)C3=CN=C(C=C3)N4CCNCC4)C(=O)NCC5=C(C=C(NC5=O)C)C)C
Method in brief: as §1

[14] = compound: CC[C@H](C)[C@@H](C(=O)N[C@@H]([C@@H](C)O)C(=O)N[C@@H](CC(C)C)C(=O)[C@]1(CO1)C)NC(=O)[C@H]([C@@H](C)CC)N(C)C(=O)C [epoxomicin]
Method in brief: as §1

[15] = compound: CCn1c(C(=O)N(C2CC2)C2CC2)cc2c3c(ncn3C)c(Nc3cc(C)n(C)n3)nc21
Method in brief: as §1

[16] = compound: CCn1cc(-c2ccnc3[nH]c(-c4cccc(CN(C)C)c4)cc23)c(-c2ccc(NC(=O)N(C)C)cc2)n1
Method in brief: as §1

[17] = compound: CN(C)CC(=O)Nc1ccc2[nH]c(=O)c3ccccc3c2c1
Method in brief: as §1

[18] = compound: CN(CCOC1=CC=C(C=C1)C[C@H]2C(=O)NC(=O)S2)C3=CC=CC=N3 (racemic) [rosiglitazone]
Method in brief: as §1

[19] = compound: CN1C2=C(C3=C1C(=O)N(N=C3)CC4=CC(=CC=C4)N)SC(=C2)S(=O)C
Method in brief: as §1

[20] = compound: CN1CCC(CNc2ccc3ncc(-c4cccc(OC(F)(F)F)c4)n3n2)CC1
Method in brief: as §1

Measured: log2 fold change

ITIH4 (UniProt Q14624)
Sequence of UniProt Q14624 (Q14624 whole entry, looked up): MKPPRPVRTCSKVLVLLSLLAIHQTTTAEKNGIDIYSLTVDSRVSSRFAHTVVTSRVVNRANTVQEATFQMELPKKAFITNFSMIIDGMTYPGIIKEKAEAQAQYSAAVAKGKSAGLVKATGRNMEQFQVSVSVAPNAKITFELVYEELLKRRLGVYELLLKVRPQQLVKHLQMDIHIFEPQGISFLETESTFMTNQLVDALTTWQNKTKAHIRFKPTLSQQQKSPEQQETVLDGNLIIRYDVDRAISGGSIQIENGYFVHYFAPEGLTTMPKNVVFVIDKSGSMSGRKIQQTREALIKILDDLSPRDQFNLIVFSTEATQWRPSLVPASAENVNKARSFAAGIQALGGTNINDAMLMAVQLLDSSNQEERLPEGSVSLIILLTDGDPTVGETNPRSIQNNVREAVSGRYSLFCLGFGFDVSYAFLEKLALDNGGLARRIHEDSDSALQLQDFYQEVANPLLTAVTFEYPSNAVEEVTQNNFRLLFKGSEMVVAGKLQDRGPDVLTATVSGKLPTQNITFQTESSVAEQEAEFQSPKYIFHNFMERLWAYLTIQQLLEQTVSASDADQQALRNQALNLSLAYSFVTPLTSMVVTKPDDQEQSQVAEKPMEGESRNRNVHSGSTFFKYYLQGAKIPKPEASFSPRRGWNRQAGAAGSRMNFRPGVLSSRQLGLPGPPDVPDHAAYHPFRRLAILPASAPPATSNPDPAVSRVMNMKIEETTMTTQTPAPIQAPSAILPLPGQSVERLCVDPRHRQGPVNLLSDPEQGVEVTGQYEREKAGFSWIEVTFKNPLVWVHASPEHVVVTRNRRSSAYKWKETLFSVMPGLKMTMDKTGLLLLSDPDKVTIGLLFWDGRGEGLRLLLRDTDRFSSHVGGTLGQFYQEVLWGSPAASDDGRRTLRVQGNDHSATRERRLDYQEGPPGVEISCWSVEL
inactive: [1] -0.14 | [2] 0.166 | [3] 0.135 | [4] 0.214 | [5] 0.014 | [6] 0.224 | [7] 0.012 | [8] -0.211 | [9] -0.005 | [10] 0.014 | [11] -0.18 | [12] -0.311 | [13] -0.248 | [14] -0.318 | [15] 0.108 | [16] 0.102 | [17] -0.012 | [18] 0.129 | [19] 0.177 | [20] -0.413

ILF2 (UniProt Q12905)
Sequence of UniProt Q12905 (Q12905 whole entry, looked up): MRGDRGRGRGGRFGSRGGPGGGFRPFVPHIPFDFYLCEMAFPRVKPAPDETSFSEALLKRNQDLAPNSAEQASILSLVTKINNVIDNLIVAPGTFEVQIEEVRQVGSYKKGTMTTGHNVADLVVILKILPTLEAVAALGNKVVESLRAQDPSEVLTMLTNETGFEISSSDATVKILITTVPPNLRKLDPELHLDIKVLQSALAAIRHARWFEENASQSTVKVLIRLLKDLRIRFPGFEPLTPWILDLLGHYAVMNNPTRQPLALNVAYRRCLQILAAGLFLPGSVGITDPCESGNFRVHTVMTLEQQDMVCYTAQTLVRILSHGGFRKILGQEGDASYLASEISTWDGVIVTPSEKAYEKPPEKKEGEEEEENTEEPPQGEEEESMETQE
inactive: [1] 0.036 | [2] -0.032 | [3] -0.031 | [4] -0.041 | [5] 0.084 | [6] 0.028 | [7] -0.042 | [8] 0.032 | [9] -0.02 | [10] -0.119 | [11] 0.277 | [12] 0.281 | [13] 0.029 | [14] -0.186 | [15] -0.018 | [16] 0.2 | [17] -0.053 | [18] -0.099 | [19] 0.16 | [20] 0.352

MDN1 (UniProt Q9NU22)
active: [12] -0.334 | [20] -0.287
inactive: [1] -0.023 | [2] -0.021 | [3] 0.034 | [4] 0.061 | [5] -0.009 | [6] 0.02 | [7] 0.074 | [8] 0.027 | [9] 0.083 | [10] 0.047 | [11] -0.109 | [13] 0.093 | [14] 0.006 | [15] -0.119 | [16] -0.076 | [17] 0.031 | [18] 0.08 | [19] -0.027

ME2 (UniProt P23368)
Sequence of UniProt P23368 (P23368 whole entry, looked up): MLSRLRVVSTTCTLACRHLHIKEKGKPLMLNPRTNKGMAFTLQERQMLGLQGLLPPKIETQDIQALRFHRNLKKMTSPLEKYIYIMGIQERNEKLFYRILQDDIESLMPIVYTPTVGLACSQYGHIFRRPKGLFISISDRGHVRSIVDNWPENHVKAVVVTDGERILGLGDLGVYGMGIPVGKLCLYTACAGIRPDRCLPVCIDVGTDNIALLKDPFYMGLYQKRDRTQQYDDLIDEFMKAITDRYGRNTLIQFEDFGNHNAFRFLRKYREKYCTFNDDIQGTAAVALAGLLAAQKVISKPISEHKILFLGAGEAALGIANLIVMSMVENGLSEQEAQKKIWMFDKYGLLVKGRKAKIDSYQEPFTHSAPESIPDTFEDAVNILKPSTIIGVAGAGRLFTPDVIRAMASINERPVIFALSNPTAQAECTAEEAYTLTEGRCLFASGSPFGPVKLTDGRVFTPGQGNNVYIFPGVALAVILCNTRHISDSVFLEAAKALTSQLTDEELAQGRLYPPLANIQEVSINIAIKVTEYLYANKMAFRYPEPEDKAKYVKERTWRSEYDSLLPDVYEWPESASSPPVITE
active: [12] 0.445
inactive: [1] -0.01 | [2] -0.057 | [3] -0.044 | [4] -0.017 | [5] 0.015 | [6] 0.011 | [7] 0.002 | [8] 0.022 | [9] 0.027 | [10] 0.018 | [11] 0.164 | [13] 0.006 | [14] 0.108 | [15] -0.012 | [16] -0.015 | [17] -0.002 | [18] 0.016 | [19] -0.02 | [20] 0.145

LBR (UniProt Q14739)
Sequence of UniProt Q14739 (Q14739 whole entry, looked up): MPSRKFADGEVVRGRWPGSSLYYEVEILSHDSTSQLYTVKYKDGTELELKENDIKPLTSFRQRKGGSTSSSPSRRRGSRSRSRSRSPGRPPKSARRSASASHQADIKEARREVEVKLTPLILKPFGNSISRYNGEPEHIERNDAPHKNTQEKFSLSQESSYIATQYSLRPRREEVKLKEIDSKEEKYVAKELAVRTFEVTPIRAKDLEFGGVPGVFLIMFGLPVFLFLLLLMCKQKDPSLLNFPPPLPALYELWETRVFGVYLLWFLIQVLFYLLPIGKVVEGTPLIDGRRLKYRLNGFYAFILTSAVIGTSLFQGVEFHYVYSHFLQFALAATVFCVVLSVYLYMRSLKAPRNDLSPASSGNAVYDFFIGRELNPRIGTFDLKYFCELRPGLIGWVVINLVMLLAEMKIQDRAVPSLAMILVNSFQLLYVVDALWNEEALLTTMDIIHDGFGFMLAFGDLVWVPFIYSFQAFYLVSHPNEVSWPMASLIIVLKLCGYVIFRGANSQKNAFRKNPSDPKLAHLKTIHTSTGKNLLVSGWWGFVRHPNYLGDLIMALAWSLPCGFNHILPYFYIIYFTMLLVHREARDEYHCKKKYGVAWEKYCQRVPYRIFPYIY
inactive: [1] 0.045 | [2] -0.035 | [3] -0.002 | [4] 0.045 | [5] -0.108 | [6] 0.063 | [7] 0.05 | [8] -0.009 | [9] 0.125 | [10] 0.024 | [11] -0.036 | [13] 0.051 | [14] 0.022 | [15] -0.012 | [16] -0.071 | [17] 0.056 | [18] 0.086 | [19] -0.026 | [20] 0.099
active: [12] 0.552

MAPK8 isoform 3 (UniProt P45983)
Sequence of UniProt P45983 (P45983 whole entry, looked up): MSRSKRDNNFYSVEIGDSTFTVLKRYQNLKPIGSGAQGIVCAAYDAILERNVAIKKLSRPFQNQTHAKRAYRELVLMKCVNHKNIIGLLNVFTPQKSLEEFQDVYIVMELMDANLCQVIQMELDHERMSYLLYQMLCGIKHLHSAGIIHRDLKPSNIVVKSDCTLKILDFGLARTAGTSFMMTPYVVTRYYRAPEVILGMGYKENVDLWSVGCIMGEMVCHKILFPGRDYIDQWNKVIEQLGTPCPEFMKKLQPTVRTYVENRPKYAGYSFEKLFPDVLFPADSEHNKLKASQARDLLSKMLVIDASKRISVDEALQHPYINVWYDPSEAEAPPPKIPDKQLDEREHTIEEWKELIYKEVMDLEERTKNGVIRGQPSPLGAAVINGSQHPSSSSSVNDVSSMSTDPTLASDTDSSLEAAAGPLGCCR
inactive: [1] -0.038 | [2] -0.026 | [3] -0.015 | [4] -0.012 | [5] -0.099 | [6] 0.027 | [7] 0.012 | [8] 0.016 | [9] 0.119 | [10] 0.056 | [11] -0.112 | [12] -0.249 | [13] 0.003 | [14] 0.117 | [15] -0.036 | [16] 0.006 | [17] 0.004 | [18] 0.095 | [19] 0.013 | [20] -0.054

MAPK12 (UniProt P53778)
Sequence of UniProt P53778 (P53778 whole entry, looked up): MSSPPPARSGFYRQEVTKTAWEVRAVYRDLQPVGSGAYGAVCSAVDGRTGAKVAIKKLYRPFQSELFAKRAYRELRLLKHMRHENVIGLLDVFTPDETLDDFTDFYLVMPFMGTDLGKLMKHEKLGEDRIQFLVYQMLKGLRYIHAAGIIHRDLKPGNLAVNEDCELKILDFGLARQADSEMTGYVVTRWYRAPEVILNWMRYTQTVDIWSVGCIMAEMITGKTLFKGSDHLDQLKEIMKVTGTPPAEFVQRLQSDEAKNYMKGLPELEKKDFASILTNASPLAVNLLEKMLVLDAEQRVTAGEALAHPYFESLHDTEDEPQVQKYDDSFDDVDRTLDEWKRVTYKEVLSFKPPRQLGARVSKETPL
inactive: [1] -0.043 | [2] 0.017 | [3] -0.022 | [4] 0.09 | [5] -0.112 | [6] 0.019 | [7] 0.104 | [8] 0.016 | [9] -0.058 | [10] -0.031 | [11] -0.097 | [12] 0.036 | [13] -0.128 | [14] 0.089 | [15] 0.182 | [16] -0.051 | [17] 0.009 | [18] -0.176 | [19] -0.097 | [20] -0.077

MAP2K1 (UniProt Q02750)
Sequence of UniProt Q02750 (Q02750 whole entry, looked up): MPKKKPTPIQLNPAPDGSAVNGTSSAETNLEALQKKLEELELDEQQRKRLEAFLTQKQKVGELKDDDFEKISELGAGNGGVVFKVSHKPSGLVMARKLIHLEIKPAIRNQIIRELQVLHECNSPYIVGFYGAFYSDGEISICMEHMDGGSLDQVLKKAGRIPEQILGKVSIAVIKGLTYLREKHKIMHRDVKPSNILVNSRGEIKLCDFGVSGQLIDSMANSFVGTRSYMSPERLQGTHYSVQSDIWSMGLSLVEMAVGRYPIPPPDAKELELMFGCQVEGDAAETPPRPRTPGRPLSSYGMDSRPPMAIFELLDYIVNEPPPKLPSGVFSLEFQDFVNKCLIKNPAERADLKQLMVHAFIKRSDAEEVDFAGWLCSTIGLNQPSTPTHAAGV
inactive: [1] -0.013 | [2] 0.001 | [3] 0.029 | [4] 0.049 | [5] -0.061 | [6] -0.009 | [7] 0.018 | [8] 0.129 | [9] 0.007 | [10] 0.005 | [11] -0.017 | [12] -0.058 | [13] 0.024 | [14] 0.053 | [15] -0.006 | [16] -0.092 | [17] 0.032 | [18] 0.029 | [19] -0.06 | [20] -0.113

MIA2 (UniProt Q96PC5)
active: [12] -0.29
inactive: [1] 0.009 | [2] -0.012 | [3] -0.002 | [4] -0.016 | [5] 0.015 | [6] 0.003 | [7] -0.062 | [8] 0.128 | [9] 0.003 | [10] 0.021 | [11] -0.039 | [13] 0.005 | [14] 0.037 | [15] -0.009 | [16] 0.054 | [17] 0.005 | [18] 0.034 | [19] 0.031 | [20] 0.053

LRBA (UniProt P50851)
active: [12] -0.221
inactive: [1] -0.011 | [2] 0 | [3] -0.011 | [4] 0.001 | [5] -0.046 | [6] 0.01 | [7] 0.031 | [8] -0.025 | [9] 0.008 | [10] 0.038 | [11] -0.05 | [13] 0.034 | [14] 0.017 | [15] 0 | [16] -0.074 | [17] 0.008 | [18] 0.048 | [19] -0.057 | [20] -0.139

MAP4K4 isoform 3 (UniProt O95819)
active: [12] -0.316 | [20] -0.299
inactive: [1] -0.166 | [2] 0.013 | [3] 0.022 | [4] 0.012 | [5] 0.033 | [6] -0.007 | [7] 0.028 | [8] -0.02 | [9] 0.017 | [10] -0.012 | [11] -0.082 | [13] 0.011 | [14] 0.047 | [15] 0.017 | [16] -0.184 | [17] 0.012 | [18] 0.058 | [19] 0.001

LPCAT3 (UniProt Q6P1A2)
Sequence of UniProt Q6P1A2 (Q6P1A2 whole entry, looked up): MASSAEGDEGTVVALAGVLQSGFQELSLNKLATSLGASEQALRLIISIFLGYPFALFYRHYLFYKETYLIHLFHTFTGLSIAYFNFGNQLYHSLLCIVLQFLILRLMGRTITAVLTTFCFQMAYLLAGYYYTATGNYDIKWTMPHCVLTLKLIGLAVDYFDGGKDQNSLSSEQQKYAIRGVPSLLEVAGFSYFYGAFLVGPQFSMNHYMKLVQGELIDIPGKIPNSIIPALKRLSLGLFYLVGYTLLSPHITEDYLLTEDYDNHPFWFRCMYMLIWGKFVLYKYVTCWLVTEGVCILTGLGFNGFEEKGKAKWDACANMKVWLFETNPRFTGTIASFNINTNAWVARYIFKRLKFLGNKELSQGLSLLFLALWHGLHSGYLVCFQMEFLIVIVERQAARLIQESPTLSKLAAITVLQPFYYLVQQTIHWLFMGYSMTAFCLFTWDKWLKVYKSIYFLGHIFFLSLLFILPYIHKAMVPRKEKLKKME
inactive: [2] -0.029 | [3] 0.052 | [4] 0.033 | [5] -0.226 | [6] -0.019 | [7] 0.036 | [8] 0.089 | [9] 0.031 | [10] -0.005 | [11] 0.146 | [12] -0.026 | [13] -0.008 | [14] -0.005 | [15] 0.062 | [16] -0.063 | [17] 0.087 | [18] -0.042 | [19] -0.093 | [20] -0.202
active: [1] 0.289
